Measurements reported in PMC7819943, “Rice protein-binding microarrays: a tool to detect cis-acting elements near promoter regions in rice”.
The full ranking holds about 68,000 sequences; the median of “fluorescence intensity (a.u.)” is about 9,100, and the highest 2% start at about 16,000. For the sample, the highest values were picked, then their nearest neighbours and some sequences at random.

biological target: OsWRKY34 (Oryza sativa, UniProt Q0JBA9 1-250); assay: protein-binding microarray (RPBM); PBS, 2% BSA, 51.3 ng/ul salmon testes DNA, 50 uM zinc acetate, 200 nM TF, 25 C, 1 h; high values mean tight binding; settings: protein: recombinant; tags: N-terminal polyhistidine and DsRed monomer fusion (pET32a); label: CyDye5-dUTP incorporated in the synthesized complementary strand; 3' TTTTT single-stranded linker to array surface; dsDNA, one strand shown
Sequence (Q0JBA9 entry or part of it): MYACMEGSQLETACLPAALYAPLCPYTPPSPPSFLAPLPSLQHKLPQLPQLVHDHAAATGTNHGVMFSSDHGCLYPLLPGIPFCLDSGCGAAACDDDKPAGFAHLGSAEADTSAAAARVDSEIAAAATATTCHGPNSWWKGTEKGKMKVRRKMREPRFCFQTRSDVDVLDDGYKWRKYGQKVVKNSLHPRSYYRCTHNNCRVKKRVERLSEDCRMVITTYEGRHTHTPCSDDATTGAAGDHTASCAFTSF
Outline: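 Ni–NTA purification followed expression in E. coli BL21-CodonPlus of transcription factors fused N-terminally to a polyhistidine tag and DsRed. At 200 nM in PBS with 2% BSA, salmon testes DNA and 50 µM zinc acetate, the protein was incubated for 1 h at 25 °C with a custom Agilent array that had been primer-extended with Cy5-dUTP and blocked with 2% BSA. After washing, the array was read on an Axon 4000B scanner. The binding signal is per-feature fluorescence intensity in arbitrary units.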

Sequence | binding signal
ATAAGACGAACGGTTAAAAATGTGCCAAAAAGTCAACGGCCGGAGTCACCTAGTGCAG | 9640 fluorescence intensity (a.u.)
AAACCCACCCACCCAGCGCTTCTTCTTTCCTTTCTTTATTCGGAGTCACCTAGTGCAG | 12900 fluorescence intensity (a.u.)
GTGTGGTGCGAGCAGTGATATTTTCTGTGTTGGGTCTGGGCGGAGTCACCTAGTGCAG | 8120 fluorescence intensity (a.u.)
TTTACCTCTCTGCCGGCCTTTGCACGCTTGTAGCCCACCACGGAGTCACCTAGTGCAG | 9670 fluorescence intensity (a.u.)
TCGTTGACTTTTTTCTTAGTCAAATTTCTTTAAGTTTGACCGGAGTCACCTAGTGCAG | 42400 fluorescence intensity (a.u.)
CCTTCACCTGGTAATCATTTCGATGCATTCATTTCCCTATCGGAGTCACCTAGTGCAG | 8470 fluorescence intensity (a.u.)
CTTTTTTGGGTGATTTTTTTTCACTTGGGGTGGGTGATAACGGAGTCACCTAGTGCAG | 21800 fluorescence intensity (a.u.)
GGCTGGTTTGGTTGGTTGAGAATACCTTTTCTTTTTCCTTCGGAGTCACCTAGTGCAG | 29100 fluorescence intensity (a.u.)
ATTTTAGGGGAGGGTTTTACTTAGCAACTTTCATCTTATTCGGAGTCACCTAGTGCAG | 15800 fluorescence intensity (a.u.)
GTCGTCGCCTGCCTCTTCGTCGCCGCTCTCGTCTCCGCTCCGGAGTCACCTAGTGCAG | 9880 fluorescence intensity (a.u.)
TTCCTGCTCTGTCCGTGCTCGACTCAATTCATTGTCAACCCGGAGTCACCTAGTGCAG | 8690 fluorescence intensity (a.u.)
CCTGTGTGTTGGTGCTGTCGGTATGTGGGTGGTGGTATTTCGGAGTCACCTAGTGCAG | 14600 fluorescence intensity (a.u.)
TTTTTTTCTGGGGTTGCTTAGAATGGTACTAACTATGATTCGGAGTCACCTAGTGCAG | 8900 fluorescence intensity (a.u.)
ATTTCTAAATATTTGACGTCGTTGACTTTTTTAAACATGTCGGAGTCACCTAGTGCAG | 26800 fluorescence intensity (a.u.)
CATCGTTGAACTTTATCGTGCCCTTCACACCATTCCGTCGCGGAGTCACCTAGTGCAG | 8130 fluorescence intensity (a.u.)
TCCCTCCATCCCAAAATGTTATCTTTGACGTCGTTGACTTCGGAGTCACCTAGTGCAG | 10900 fluorescence intensity (a.u.)
TTCTTTTCTTTTTTTCTTTGCGGGGATTTCATATAGGATTCGGAGTCACCTAGTGCAG | 8510 fluorescence intensity (a.u.)
TGTTCTTTTTTTTTACACGCGTTTTTTTTACATTGTCGTTCGGAGTCACCTAGTGCAG | 18400 fluorescence intensity (a.u.)
ACCATAAAGCCAAGTTTCATCCATAATCCTTATTTTTCATCGGAGTCACCTAGTGCAG | 8670 fluorescence intensity (a.u.)
TTGAGTTGTGTTCTTGGTTGGGGAGGAGGAGGAGGAGATGCGGAGTCACCTAGTGCAG | 15100 fluorescence intensity (a.u.)
CCTCACCCTATGCTCCTGTGTTTTGTAGTCTTTCGTAACACGGAGTCACCTAGTGCAG | 8220 fluorescence intensity (a.u.)
ATCTTAACCGCAACAGCTTTGCATCTTTTTAGTACCTATTCGGAGTCACCTAGTGCAG | 8170 fluorescence intensity (a.u.)
AAAATAACTTACGGGGTGGAATGTCAAACTTCAAGTGACTCGGAGTCACCTAGTGCAG | 8470 fluorescence intensity (a.u.)

Sequence | binding signal
CCTCATTTGCTTCTTCTTCTTCTTCCTCCTCTTTGTTTCACGGAGTCACCTAGTGCAG | 9120 fluorescence intensity (a.u.)
GCCCACCATTTCCCCAAACATTTCCACACATTCCTACAATCGGAGTCACCTAGTGCAG | 13600 fluorescence intensity (a.u.)
CCCGCTGGTGCACTTCAACGCTACTCCTCTTCGCCGCCAACGGAGTCACCTAGTGCAG | 9270 fluorescence intensity (a.u.)
CTTCGCTTTCGTCACGTTCTTGATTTGGGCGGGCGCGGAGCGGAGTCACCTAGTGCAG | 8980 fluorescence intensity (a.u.)
CCGGGTCACACATCCCCTCATACTCGGGCCTTGTTTAGTTCGGAGTCACCTAGTGCAG | 8740 fluorescence intensity (a.u.)
ATGTATGACGCTGTTGACTTTGTAACCAATATTTGACCATCGGAGTCACCTAGTGCAG | 13400 fluorescence intensity (a.u.)
CTGGGAGGGAGGGGAGGGAGCGCCGCCTTTGCCACTATCGCGGAGTCACCTAGTGCAG | 16900 fluorescence intensity (a.u.)
ACGTCTCCACCACCACCACCGGCCAAACGCCGACCTCATCCGGAGTCACCTAGTGCAG | 9450 fluorescence intensity (a.u.)
ATATATATATATATATATATATATATATAGAGCGCGCACTCGGAGTCACCTAGTGCAG | 21200 fluorescence intensity (a.u.)
ATTTTGCATGGGGCATGTGTGAAGTGTCCTACTAAATTTTCGGAGTCACCTAGTGCAG | 9350 fluorescence intensity (a.u.)
TCGGTACTCTTGCTGAAGCAATCCTTTCTTCCTTGCCTAACGGAGTCACCTAGTGCAG | 9140 fluorescence intensity (a.u.)
ATTTTTTTTTGGCATAGTTTGTGTTCACTGCAAAAATCACCGGAGTCACCTAGTGCAG | 9080 fluorescence intensity (a.u.)
CTCGCCGCCGGCCTCCTCCACCACCACCGACGACTCCGACCGGAGTCACCTAGTGCAG | 8430 fluorescence intensity (a.u.)
CTTACTCTCTCCGTCTCTAAATATTTGACGCCGTTGACTTCGGAGTCACCTAGTGCAG | 12900 fluorescence intensity (a.u.)
TACCATTTCTTTCTTGCTTTTTTAATGCCTAAATCATCTTCGGAGTCACCTAGTGCAG | 8050 fluorescence intensity (a.u.)
CTTATTTCAAATGTGTGGGTATACATATGTGCACATATATCGGAGTCACCTAGTGCAG | 8440 fluorescence intensity (a.u.)
ACGTAACACCTAGCAATTTTCTTCTCGCGAAATAAACAGTCGGAGTCACCTAGTGCAG | 8500 fluorescence intensity (a.u.)
CCCCTATTTAGCCGCGCCATTTTCCCCTCGCTAGCTGTGTCGGAGTCACCTAGTGCAG | 8400 fluorescence intensity (a.u.)
AATGGTTTTATCGTTTTACGTGTGTACACCACTTATATATCGGAGTCACCTAGTGCAG | 8060 fluorescence intensity (a.u.)
GTGTGTTTTTCTGCCATTTTTCGCCTTAGGTCTTCGCAATCGGAGTCACCTAGTGCAG | 12300 fluorescence intensity (a.u.)
GATACAACCATTGCTCACATCATGGATGAACAAGATGACACGGAGTCACCTAGTGCAG | 8160 fluorescence intensity (a.u.)
CCCTCCTCTCCGCGCGCGCCACCTGTCCATCCGCGCGGAGCGGAGTCACCTAGTGCAG | 8970 fluorescence intensity (a.u.)
